Laboratory results from PubChem BioAssay (NCATS).
Results filed as inconclusive are left out. A number with no mark means an inactive call. Activity calls are given as the source filed them. Calls follow the shape of the dose curve; as a rule, active = well fitted inhibition curve with a large enough effect; inconclusive = small, poorly fitted or top-dose-only effect, or effect the other way; inactive = flat fitted curve, though single readings scatter.

biological target: ATP-dependent 6-phosphofructokinase (Trypanosoma brucei brucei) (UniProt O15648); experiment: qHTS Assay to Find Inhibitors of T. brucei phosphofructokinase: hit validation (AID 492961); conditions: T. brucei PFK, ADP-Glo luminescence; series mostly up to 51.4 µM; activity change, negative = inhibition: at the top concentration
Sequence (O15648 whole entry, looked up): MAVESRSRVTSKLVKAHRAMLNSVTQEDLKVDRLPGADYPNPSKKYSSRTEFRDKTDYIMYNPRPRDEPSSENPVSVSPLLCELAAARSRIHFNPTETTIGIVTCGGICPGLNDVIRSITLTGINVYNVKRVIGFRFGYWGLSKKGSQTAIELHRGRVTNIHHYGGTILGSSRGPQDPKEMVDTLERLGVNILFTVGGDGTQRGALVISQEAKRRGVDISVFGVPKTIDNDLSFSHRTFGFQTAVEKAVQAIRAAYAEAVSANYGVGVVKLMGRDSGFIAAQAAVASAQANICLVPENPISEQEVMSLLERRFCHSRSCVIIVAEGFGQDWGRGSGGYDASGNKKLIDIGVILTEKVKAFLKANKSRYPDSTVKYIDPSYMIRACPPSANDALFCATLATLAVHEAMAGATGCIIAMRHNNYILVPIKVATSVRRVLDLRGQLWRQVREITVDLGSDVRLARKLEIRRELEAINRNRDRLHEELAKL
How it was run: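 Luminescence from ADP-Glo reports ADP generated as T. brucei PFK (1.25 nM) phosphorylates 0.5 mM fructose-6-phosphate using 0.1 mM ATP. Reactions ran 45 min at room temperature, pH 8.0.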
% is scaled to controls: 0 for no effect and ±100 for the full control effect; potency is read from the fitted curve at half-maximal effect.

SMILES	activity change, negative = inhibition	Potency
N[C@@H](CSCCCO)C(=O)O	9.99%	–
CN(C)CCN(Cc1ccccc1)c1ccccn1	10.1%	–
CCOC(=O)c1ccc(O)cc1	-5.94%	–
CC(C)(C)C(=O)NCCCC(=O)O	-9.41%	–
O=c1[nH]c(=O)c2[nH]c(=O)[nH]c2[nH]1	-3.38%	–
CCOc1nc2cccc(C(=O)O)c2n1Cc1ccc(-c2ccccc2-c2nn[nH]n2)cc1	5.02%	–
CN1CCC[C@@H]1Cc1c[nH]c2ccc(CCS(=O)(=O)c3ccccc3)cc12	-4.61%	–
COc1ccc2[nH]c(S(=O)Cc3ncc(C)c(OC)c3C)nc2n1 (stereo unspecified)	-1.44%	–
O=S(=O)(O)NC1CCCCC1	9.27%	–
Cc1cc(CC(=O)O)n(C)c1C(=O)c1ccc(Cl)cc1	–	inactive
CC(O)COc1ccccc1 (stereo unspecified)	-5.79%	–
O=C(O)CN1C(=O)c2cccc3cccc(c23)C1=O	-2.06%	–
O=C(CCCN1CCN(c2ccccn2)CC1)c1ccc(F)cc1	-6.19%	–
O=c1cc[nH]c(=S)[nH]1	-0.0569%	–
Nc1nc2c(ncn2CCC(CO)CO)c(=O)[nH]1	-6.66%	–
Cc1ccc2nc(N)[nH]c(=O)c2c1Sc1ccncc1	0%	–
COc1cc(C(=O)N2CCOCC2)cc(OC)c1OC	–	inactive
NC(CSCC(=O)O)C(=O)O (stereo unspecified)	0%	–

SMILES	activity change, negative = inhibition	Potency
O=C(O)CC(O)C(=O)O (stereo unspecified)	2.45%	–
Nc1ccc(S(=O)(=O)Nc2ccccc2)cc1	-2.5%	–
CCCCN1CCCC[C@H]1C(=O)Nc1c(C)cccc1C	5.96%	–
CCCOC(=O)c1ccccc1	-0.936%	–
CCCCCCCCCCCCCCCCCCOCC(O)CO (stereo unspecified)	2.37%	–
CC(=O)CCC(=O)O	2.82%	–
NC(=O)N/N=C/c1ccc([N+](=O)[O-])o1	8.16%	–
[O-][n+]1cccc(CO)c1	5.97%	–
O=C(O)COc1nn(Cc2ccccc2)c2ccccc12	-8.35%	–
CN1CCCCC1CCN1c2ccccc2Sc2ccc(S(C)=O)cc21 (stereo unspecified)	-7.01%	–
NS(=O)(=O)c1cc2c(cc1Cl)NC(CSCc1ccccc1)=NS2(=O)=O	-1.37% [at 24.3 µM]	–
CCN(CC)CCSC(=O)C(c1ccccc1)c1ccccc1	–	inactive
COc1cc(C)c(Cc2cnc(N)nc2N)cc1OC	19.2%	–
CCN(CC)CCNC(C(=O)OCCC(C)C)c1ccccc1 (stereo unspecified)	-2.36%	–
[Cl][In]([Cl])[Cl]	24.1%	–
NC(=O)NNc1ccccc1	–	inactive
COc1cc2[nH]c(=O)[nH]c(=O)c2cc1OC	-4.05% [at 24.3 µM]	–
O=S(=O)(O)c1cc(I)c(O)c2ncccc12	–	31.6 µM (active)
